In assay [1] the test system is Jurkat. The assay can be described thus: mean cell size (FSC-A) relative to DMSO control (fraction of control); higher = larger cells. Conditions: 48 h. An outline of the steps:
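Jurkat cells at 600 cells/µl were incubated for 1 h and then treated for 48h with the Enzo Screen-Well FDA Approved Drug Library v2.0 at 25µM, with DMSO at 0.9% (v/v) final. Compounds that reduced counts below 20% of controls were retested in 10-fold dilutions down to 25nM. Cell count and mean cell size, taken as forward scatter area, were measured by flow cytometry relative to solvent-only controls. Each plate carried 6-12 controls, and values are means of 3 biological replicates.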

Assay [2] relates to Jurkat. The assay is described as follows: cell count relative to DMSO control (fraction of control); higher = more cells (less growth inhibition). The note with it: 48 h.

Structures can show the parent of a compound that is named as a salt. ± gives the standard deviation.

Take `NS(=O)(=O)c1cc2c(cc1Cl)NCNS2(=O)=O` [Hydrochlorothiazide] (concentration: 25 µM): the mean cell size with Jurkat [1] is 0.901 ± 0.044. Besides, the cell count in the assay with Jurkat [2] is 0.411 ± 0.088.

For `C[C@H](Cn1cnc2c(N)ncnc21)OCP(=O)(O)O` [Tenofovir] (concentration: 2.5 µM), in the assay with Jurkat [1], the mean cell size is 0.997 ± 0.14. The same compound yielded a cell count in the assay on Jurkat [2] of 0.894 ± 0.016.

Consider `CCCc1cc(=O)[nH]c(=S)[nH]1` [Propylthiouracil] (concentration: 25 µM), for which the mean cell size with Jurkat [1] amounted to 1.02 ± 0.048. The compound further came in with a cell count in the assay on Jurkat [2] of 0.981 ± 0.1.

`CN(C)CCC=C1c2ccccc2COc2ccccc21` [Doxepin·HCl] (concentration: 25 µM): the mean cell size in the assay with Jurkat [1] came out at 0.978 ± 0.049. The compound further gave a cell count in the assay on Jurkat [2] of 0.988 ± 0.13.

With `CNNCc1ccc(C(=O)NC(C)C)cc1` [Procarbazine·HCl] (concentration: 25 µM), the mean cell size in the assay on Jurkat [1] is 1.01 ± 0.053. Moreover, in the assay on Jurkat [2], the cell count was found to be 0.822 ± 0.1.

For `CCCSc1ccc2[nH]c(NC(=O)OC)nc2c1` [Albendazole] (concentration: 2.5 µM), the mean cell size in the assay on Jurkat [1] was 1.32 ± 0.11. The compound further came in with a cell count with Jurkat [2] of 0.209 ± 0.012.

For the compound `O=C1Nc2ccc(Cl)cc2[C@@](C#CC2CC2)(C(F)(F)F)O1` [Efavirenz] (concentration: 25 µM), the mean cell size in the assay with Jurkat [1] turned out to be 0.9 ± 0.017. Moreover, the cell count with Jurkat [2] is 0.628 ± 0.019.

In the assay with Jurkat [1], `CN(C)c1nc(N(C)C)nc(N(C)C)n1` [Altretamine] (concentration: 25 µM) yielded a mean cell size of 0.945 ± 0.019. The cell count in the assay on Jurkat [2] was 0.555 ± 0.077.

For `CCN(CC)CCNC(=O)c1ccc(N)cc1` [Procainamide·HCl] (concentration: 25 µM), the mean cell size with Jurkat [1] worked out at 1.03 ± 0.025. This compound displayed a cell count in the assay with Jurkat [2] of 0.935 ± 0.17.

With `CC1(C)O[C@@H]2C[C@H]3[C@@H]4CCC5=CC(=O)C=C[C@]5(C)[C@@]4(F)[C@@H](O)C[C@]3(C)[C@]2(C(=O)CO)O1` [Triamcinolone Acetonide] (concentration: 25 µM), in the assay with Jurkat [1], the mean cell size was 0.997 ± 0.039. In addition, the cell count with Jurkat [2] was 0.789 ± 0.084.
